Measurements published in PubChem BioAssay (NCI).
This is part of a sample that, as a whole, favours compounds with a hit. Of some 83,000 tested, about 20% had one in any assay.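 Each cell line was grown in a 96-well plate and treated with one concentration of compound for 48 hours. Values below 10 were considered active.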 Unmarked numbers belong to inactive results. Activity calls are given as the source filed them.

Experiments:
Test in all cases: NCI-60 one-dose screen, 48 h (100 = growth as untreated, 0 = no growth, -100 = all killed)
[1] = tested on: BT-549 breast; settings: 10 µM unless noted
[2] = tested on: MDA-MB-435 melanoma; settings: 10 µM unless noted
[3] = tested on: SW-620 colon; settings: 10 µM unless noted
[4] = tested on: MCF7 breast; settings: 10 µM
[5] = tested on: HCT-116 colon; settings: 10 µM unless noted
[6] = tested on: HCC-2998 colon; settings: 10 µM unless noted
[7] = tested on: KM12 colon; settings: 10 µM unless noted

| SMILES | growth [1] | growth [2] | growth [3] | growth [4] | growth [5] | growth [6] | growth [7] |
| --- | --- | --- | --- | --- | --- | --- | --- |
| Nc1nc2c(ncn2[C@@H]2O[C@H](CS)[C@@H](O)[C@H]2O)c(=O)[nH]1 | 100% | 99.8% | 96% | 101% | 102% | 104% | 101% |
| CCOC(=O)c1cc2c(n1Cc1cc(OC)cc(OC)c1)-c1oncc1CCC2 | 25.2% | -24.9% (active) | 24.7% | 12.5% | 15.1% | 19.3% | 19.1% |
| Cc1ccc2[nH]c(=O)cc(-n3nncc3Cn3c4ccccc4c4ccccc43)c2c1 | 96.6% | 100% | 97.9% | 99.5% | 97.8% | 101% | 103% |
| Cc1[nH]c2ccccc2c(=O)c1CC=C(Cl)Cl | 135% | 47.5% | 10.5% | -88.7% (active) | -65.6% (active) | 59.3% | 18.2% |
| CC(=S)NC(=O)C(=O)/C=C1/NC(=O)C(=O)S1 | 106% | 106% | 106% | 104% | 114% | 108% | 107% |
| COc1ccc(N(C)c2nc(N)nc3sc4c(c23)CCCC4)cc1 | 24% | -9.59% (active) | 28.7% | 15.2% | 1.18% (active) | 7.08% (active) | 7.2% (active) |
| COc1ccc2sc(N(Cc3cccnc3)C(=O)c3ccc(C#N)cc3)nc2c1 | 92.1% | 66.5% | 90.6% | 87% | 58.2% | 82.6% | 75.8% |
| N#C/C(=C\c1c(-c2ccccc2)[nH]c2ccccc12)S(=O)(=O)c1ccccc1 | 51.7% | 7.27% (active) | 28.6% | 14% | 36.8% | 57% | 25.1% |
| O=C1Nc2ccccc2/C1=C/c1cccs1 | 88.5% | 104% | 98.3% | 60.8% | 99.9% | 91.4% | 77.1% |
| COC(=O)c1c2c(c(C)[n+]([O-])c1C)C(=O)C(NCc1ccc(Br)cc1)=CC2=O | 62.3% | -77.4% (active) | 5.24% (active) | -20.1% (active) | 1.37% (active) | 14.4% | 15.2% |
| C1=CC2(C=C1)OC21CCC2(C=CC3(C2)OC3C2CCCCC2)CC1 (stereo not given) | 107% | 97.4% | 109% | 106% | 101% | 105% | 105% |
| Nc1nc(-c2ccccc2Br)nn1-c1nc2ccccc2s1 | 100% | 95% | 104% | 78.4% | 103% | 110% | 101% |
| COc1ccc(CCN2CCC(CN(C)Cc3cnn(-c4ccccc4)c3)CC2)cc1 | 32.5% | 38.1% | 26% | 12.4% | 21.5% | 21.5% | 22.5% |
| CCn1c(SCC(=O)Nc2cc(C(F)(F)F)ccc2Cl)nc2ccccc2c1=O | 64.3% | 18.1% | 49.1% | 28.9% | 32.2% | 11.7% | 10.3% |
| CCN1C(=O)N(CC)C2C1NN=c1s/c(=C3\C(=O)N(C(C)C)c4ccccc43)c(=O)n12 (stereo not given) | 6.02% (active) | -12.1% (active) | 27.1% | 20.5% | 10.1% | 20.3% | 15.3% |
| COc1cc(/C(C#N)=C/c2nc3c(N4CCOCC4)nc(Cl)nc3n2C)cc(OC)c1OC | 20.7% | -48.5% (active) | 19.8% | 6.74% (active) | 4.75% (active) | 7.16% (active) | 1.09% (active) |
| CN(C)c1ccc(/C=C/c2ccnc3c(O)cccc23)cc1 | 17.8% | 18.6% | 21.6% | 18.2% | 18.6% | 55.7% | 16.2% |
| CC/C(=C(\CC)c1ccc(OCC[N+](C)(C)C)cc1)c1ccc(OC)cc1 | 74.5% | 86% | 68.5% | 89% | 48.9% | 47.9% | 51.3% |

| SMILES | growth [1] | growth [2] | growth [3] | growth [4] | growth [5] | growth [6] | growth [7] |
| --- | --- | --- | --- | --- | --- | --- | --- |
| CCN(CC)CCCNc1ccnc2cc3ccccc3cc12 | 94.2% | 87.3% | 83% | 81.7% | 60.1% | 78.7% | 80.8% |
| COc1ccc(C2Nc3nc(OC)n(C)c(=O)c3N=C3c4ccccc4C(=O)C32)cc1 (stereo not given) | 86.3% | 78.5% | 90% | 74.5% | 95.4% | 103% | 75% |
| CCOc1ccc2nc(C)cc(Nc3ccc(Br)cc3)c2c1 | 108% | 110% | 94.8% | 76.6% | 80.4% | 117% | 108% |
| Brc1ccc(Oc2ccc(Nc3ncnc4onc(-c5ccccc5)c34)cc2)cc1 | 102% | 99.9% | 100% | 86.1% | 97.5% | 95.5% | 99.6% |
| NCCOc1ncccc1/C=C1\c2ccccc2-c2ccc([N+](=O)[O-])cc21 | -17.2% (active) | -70.5% (active) | -50.3% (active) | -42% (active) | -74.6% (active) | -82.2% (active) | -51.5% (active) |
| COc1c2ccoc2c(/C=C/C=O)c2oc(-c3ccccc3)cc(=O)c12 | 41.2% | 64.6% | 10% | 31.5% | -56.6% (active) | 104% | 91.4% |
| COC(=O)/C(CCC=C(C)C)=C1\[C@@H](OC(C)=O)C[C@@]2(C)[C@H]1C[C@@H](O)[C@H]1[C@@]3(C)CC[C@H](NC(=O)c4cnccn4)[C@@H](C)[C@@H]3CC[C@@]12C | 100% | 103% | 104% | 96% | 93.1% | 104% | 102% |
| CN1CCN(Cc2ccc(C(=O)Nc3cncc(C#Cc4cnc5cccnn45)c3)cc2C(F)(F)F)CC1 | 78.3% | 57.7% | 21.8% | 20.4% | 13% | 90% | 12.7% |
| O=C1OC(c2ccccc2)(c2ccccc2)c2ccsc21 | 104% | 108% | 97.4% | 104% | 103% | 127% | 99.1% |
| CC[C@@H](C)[C@H](NC(=O)Cn1cc(CNC(=O)[C@@H](NC(=O)OCc2ccccc2)C(C)C)nn1)C(=O)O | 107% | 102% | 105% | 100% | 107% | 101% | 109% |
| CCOC(=O)c1sc(-c2ccc(OS(=O)(=O)c3ccccc3[N+](=O)[O-])c(C=O)c2)nc1C | 47.7% | 78.4% | 36.8% | 20.8% | 13.6% | 111% | 96.2% |
| COc1ccc(OC)c(N(CCN2C(=O)c3ccccc3C2=O)C(=O)CCl)c1 | 92.4% | 81.5% | 96.4% | 78.8% | 89% | 111% | -11.3% (active) |
| COc1cc(/C=C2\Oc3cc(OCCCN4CCCC4)ccc3C2=O)cc(OC)c1 | 78.3% | 78.9% | 5.52% (active) | 4.85% (active) | -67.3% (active) | 75.7% | 26.3% |
| COc1cccc2cc(N(C)c3nc(C)nc4ccsc34)ccc12 | 13.3% | -16.1% (active) | 22.3% | 16.9% | -0.926% (active) | 7.08% (active) | -1.06% (active) |
| CCOC(=O)c1c2c(c(C)n1Cc1ccc(OC)cc1)-c1oncc1CC2 | 104% | 120% | 96.4% | 97.5% | 80.2% | 106% | 87.9% |
| O=C(/C=C/c1ccc(Cl)cc1)c1ccc(Nc2nc(NCCO)nc(N3CCOCC3)n2)cc1 | 85% | 77.9% | 50.4% | 9.73% (active) | 18.6% | 99% | 28.5% |
| O=C(/C=C/c1ccccc1)c1ccc(Nc2nc(NCCO)nc(Nc3ccc(Cl)cc3)n2)cc1 | 84.4% | 77.2% | 18.7% | 9.88% (active) | 27.5% | 62.5% | 28.2% |
